Activity calls are given as the source filed them. The rule behind the calls is not given here.

In this experiment the target is Pantothenate synthetase (Mycobacterium tuberculosis (strain ATCC 25618 / H37Rv)) (UniProt P9WIL5). As to the kind of experiment: Recombinant Mtb pantothenate synthetase (PanC) inhibitors, coupled enzyme, confirmatory (AID 375).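 Note: 0% = full reaction with vehicle and 100% = no enzyme background.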 The settings on record: coupled enzyme assay; at 10 µM, active compounds read high.
Sequence of Pantothenate synthetase (Mycobacterium tuberculosis (strain ATCC 25618 / H37Rv)) (P9WIL5 whole entry, looked up): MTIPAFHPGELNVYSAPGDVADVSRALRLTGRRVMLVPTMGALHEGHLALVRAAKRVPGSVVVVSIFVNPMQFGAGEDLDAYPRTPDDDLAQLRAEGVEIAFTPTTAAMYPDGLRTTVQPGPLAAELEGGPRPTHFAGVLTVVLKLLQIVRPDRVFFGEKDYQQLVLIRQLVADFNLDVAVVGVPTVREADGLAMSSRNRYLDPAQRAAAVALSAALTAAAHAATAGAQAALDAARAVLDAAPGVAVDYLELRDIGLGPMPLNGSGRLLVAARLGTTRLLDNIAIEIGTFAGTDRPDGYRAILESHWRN
A word on the inhibition: it is the drop in the measured response relative to a control, in per cent. As to `CC(=O)C1=C(C)OC(N)=C(C#N)C1c1ccncc1` (stereo not given), the inhibition was 0% (inactive). Under `Cc1cc(C)n2nc3nc(N4CCCCC4)nc(-c4ccco4)c3c2n1` stands 25% (inactive).

As to `CCOc1ccccc1N1C(=O)CC(Sc2ncccc2C(=O)O)C1=O` (stereo not given), the inhibition is 0% (inactive). With `O=C(Nc1cccc(F)c1)N1CC=C(n2c(=O)[nH]c3ccccc32)CC1`, the inhibition was 5% (inactive).

With `O=C(CSc1nnc(-c2cccs2)o1)NCC1CN(Cc2ccccc2)CCO1` (stereo not given), the inhibition is 0% (inactive). Under `CCN(CC)CCN1C(=O)C(=O)/C(=C(/O)c2c(C)[nH]c(C(=O)OC)c2C)C1c1ccco1` (stereo not given) stands 0% (inactive); under `COCCn1c(SCC(=O)Nc2cccc(OC)c2)nnc1-c1ccccc1`, 4% (inactive); under `S=c1[nH]nc(COc2ccccc2)n1C1CCCCC1`, 0% (inactive). Take `CCOC(=O)N1CCN(C(=O)C2c3cc(OC)c(OC)cc3C(=O)N3CCc4ccccc4C23)CC1` (stereo not given): the inhibition was 4% (inactive). Take `Cc1cc(OCC(O)CN2CCN(CCO)CC2)ccc1C(C)C` (stereo not given): the inhibition is 8% (inactive). Under `Cc1c(C(=O)Nc2cnccn2)oc2ccccc12` stands 1% (inactive). As for `CC(=O)NCc1ccc(C(=O)CSc2nnc(-c3ccncc3)n2Cc2ccccc2)o1`, the figure is 16% (inactive); as for `O=C1c2ccccc2C(Nc2cccnc2)N1Cc1ccccc1Cl` (stereo not given), 0% (inactive); as for `Cc1csc(NC(=O)c2cc3c(s2)-c2ccccc2OC3)n1`, 0% (inactive).

For the compound `O=C(CSc1nc2ccccc2nc1SCC(=O)N1CCOCC1)N1CCOCC1`, the inhibition was 0% (inactive). For the compound `CC(=O)NS(=O)(=O)c1ccc(N)cc1`, the inhibition was 2% (inactive).

On to `CCOc1ccccc1C1N(c2ccc(F)cc2)C(=O)C2CCCN21` (stereo not given), for which the inhibition is 2% (inactive).

On to `CCCCN(CC)CCCNC(=O)c1cc2c(=O)n(C)c3ccccc3c2n1C`, for which the inhibition is 0% (inactive).

As for `O=C(CSc1nnc2scc(-c3ccccc3)n12)N1CCN(Cc2ccccc2)CC1`, the inhibition is 6% (inactive).

For the compound `CCc1cn([C@H]2C[C@H](O)[C@@H](CO)O2)c(=O)[nH]c1=O`, the inhibition is 0% (inactive). As for `c1ccc(CN2CCN(CCCNc3ccc4nnc(-c5ccccc5)n4n3)CC2)cc1`, the figure is 10% (inactive); as for `O=c1cc(-c2ccccc2)[nH]c2nc3ccccc3n12`, 0% (inactive).

For `O=C1NC(c2ccco2)Nc2ccccc21` (stereo not given), the inhibition was 0% (inactive).

In the case of `COc1cccc(NC(=O)N2CCCC2C(=O)NC(C)C)c1` (stereo not given), the inhibition is 0% (inactive). Under `COc1ccc(S(=O)(=O)NC(C)C(=O)Nc2cccc(C(C)=O)c2)cc1` (stereo not given) stands 0% (inactive). Under `O=C(Cn1ncc2c(=O)oc3ccccc3c21)Nc1nc2ccccc2s1` stands 0% (inactive); under `COCCN1CCN(c2c(C)c(C)nc3cc(-c4cccc(OC)c4)nn23)CC1`, 0% (inactive).

For `CCOC(=O)C(CC)n1nc(C)n2c(cc3sccc32)c1=O` (stereo not given), the inhibition was 4% (inactive). As for `CC(C)Cn1c(N)c(C(=O)NCCN2CCOCC2)c2nc3ccccc3nc21`, the figure is 0% (inactive); as for `COC(=O)c1ccc(-c2nn(C)c(=O)c3ccccc23)cc1`, 0% (inactive). Under `CN(C)c1nc(N)nc(-c2nc3ccccc3s2)n1` stands 0% (inactive); under `O=C1c2ccccc2C(=O)N1CCCn1nnc(-c2ccc(N3CCOCC3)cc2)n1`, 3% (inactive). For the compound `CCCNC(=O)NC1C(NC(=O)NCCC)N(C)C(=O)N1C` (stereo not given), the inhibition was 5% (inactive). `CN1CCCN(C(c2ccccc2)c2ccc(Cl)cc2)CC1` (stereo not given): the inhibition was 0% (inactive). As for `Cc1occc1-c1nnc(SCC(=O)N2CCc3ccccc32)o1`, the figure is 0% (inactive); as for `CCCCn1c(SCC(=O)Nc2ccc(OC)cc2)nc2ccc(N3CCOCC3)cc2c1=O`, 0% (inactive); as for `CC1(C)CC(=O)C=C(Nc2ccc(OCC(F)(F)C(F)F)cc2)C1`, 5% (inactive). As for `Cc1ccc(C)c(CSc2nnc(CCN)o2)c1`, the figure is 0% (inactive); as for `CC(=O)N1CCc2cc(S(=O)(=O)CCC(=O)Nc3cccc(F)c3)ccc21`, 0% (inactive); as for `COc1ccc(-c2cc(O)cc(O)c2)cc1`, 0% (inactive).

The record behind these values is PubChem BioAssay.
